In PubChem BioAssay AID777 (Sanford-Burnham Center for Chemical Genomics, 2007):
Among all 96,000 compounds or so, about 19,000 (20%) were called active. The list is a sample of the results. Values without a mark were called inactive.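 The calls were made as follows: active = blocking of liver enzyme CYP2C9 beyond about 50% at 5 µM (limit read from the data); inactive = the rest.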

target: Cytochrome P450 2C9 (Homo sapiens) (UniProt P11712); assay: blockers of cytochrome P450 2C9 activity – biochemical, luminescence, ADME assay, primary screen (AID 777); details: CYP2C9 Supersomes, luciferin-H conversion, at 5 µM, hits give high values
Sequence (P11712 whole entry, looked up): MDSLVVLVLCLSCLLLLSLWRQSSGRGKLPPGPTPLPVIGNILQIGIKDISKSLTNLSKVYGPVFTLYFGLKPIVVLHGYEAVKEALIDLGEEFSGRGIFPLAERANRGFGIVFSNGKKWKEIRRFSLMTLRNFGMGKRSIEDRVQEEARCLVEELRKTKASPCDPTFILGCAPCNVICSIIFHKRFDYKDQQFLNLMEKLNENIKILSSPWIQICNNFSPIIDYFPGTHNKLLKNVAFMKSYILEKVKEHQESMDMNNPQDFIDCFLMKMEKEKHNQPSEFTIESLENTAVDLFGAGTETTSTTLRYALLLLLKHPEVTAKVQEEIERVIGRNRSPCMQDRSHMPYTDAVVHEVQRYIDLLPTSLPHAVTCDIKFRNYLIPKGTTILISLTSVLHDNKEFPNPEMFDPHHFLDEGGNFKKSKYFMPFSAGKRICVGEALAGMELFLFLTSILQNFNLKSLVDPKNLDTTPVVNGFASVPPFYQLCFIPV

Row | Structure (SMILES) | inhibition
1 | Cc1nnc(SCC(=O)N2CCN(c3ccccc3)CC2)n1-c1ccccc1 | 1.8%
2 | COc1ccc(-n2nc(C(=O)NCC(=O)Nc3cccc(C)n3)c3ccccc3c2=O)cc1 | 23.8%
3 | O=C(NCc1ccco1)c1sc2cccc(F)c2c1Cl | -26.6%
4 | COc1ccccc1C1/C(=C(/O)c2ccc(OC(C)C)cc2)C(=O)C(=O)N1c1cc(C)on1 (stereo not drawn) | -0.1%
5 | Cc1nc(NC(=O)C23CCC(C)(C(=O)O2)C3(C)C)sc1C (stereo not drawn) | -3.9%
6 | COc1cccc(NC(=O)CN(C)S(=O)(=O)c2ccc(C)cc2)c1 | 19%
7 | C/C(=C\C(=O)c1cccnc1)Nc1ccc(C)c(C)c1 | 12.9%
8 | O=C1CC(c2cccc(Br)c2)C2=C(CCCC2=O)N1 (stereo not drawn) | 10.3%
9 | CSCCC(NC(N)=O)C(=O)N(C)CC(=O)Nc1ccc(C)cc1 (stereo not drawn) | -21.5%
10 | Cc1cccc(-n2cnc(C(=O)Nc3cccnc3)c2)n1 | 88.2% (active)
11 | COC(=O)c1ccc(NC(=O)CSc2nnc(CNc3ccc(OC)cc3)n2C)cc1 | 34%
12 | COCc1cc(C)nc(Nc2cc(C)ccc2C)c1C#N | 15.6%
13 | COc1ccc(C2C(C#N)=C(/N=C/N3CCOCC3)OC3=C2C(=O)CC(C)(C)C3)cc1OC (stereo not drawn) | 69% (active)
14 | COc1ccc(-n2nnnc2SCc2nc(N)nc(N3CCOCC3)n2)cc1 | 35.6%
15 | Cc1cc(=O)oc2cc(NC(=O)C3CC(=O)N(Cc4ccccc4)C3)ccc12 (stereo not drawn) | 10.4%
16 | CCOC(=O)c1c(NC(=O)CCl)sc(C(=O)N(CC)CC)c1C | 49.6%
17 | COc1ccc(C2=NOC3(CC(=O)N(c4ccc(C)cc4)C3=O)C2)cc1 (stereo not drawn) | 12%
18 | COc1ccc(CCNS(=O)(=O)c2ccc(Cl)s2)cc1OC | 87.3% (active)
19 | COc1ccc(/C(O)=C2\C(=O)C(=O)N(Cc3ccco3)C2c2ccc(OC)cc2OC)cc1 (stereo not drawn) | 21.7%
20 | CC1CCC(N2CC(=O)N(Cc3ccc4c(c3)OCO4)C(c3ccc(F)cc3)C2=O)CC1 (stereo not drawn) | 39.6%
21 | CCOc1ccccc1-n1c(SCC(=O)N2CCCC2)nnc1-c1ccoc1C | 8.8%
22 | COC(=O)[C@H](CCSC)NC(=O)Nc1ccc(OC)cc1 | 7.5%
23 | O=C1CCC(C(=O)Nc2ccc(OC(F)F)cc2)N1 (stereo not drawn) | 1.2%
24 | O=C(C1CCCO1)N(Cc1ccccc1)c1ccccc1 (stereo not drawn) | -4%
25 | CCn1c2c(c3ccc(OC)cc31)CCCC2=O | 41.1%

Row | Structure (SMILES) | inhibition
26 | CCS(=O)(=O)N1CCC(C(=O)N2CCN(c3ccccc3)CC2)CC1 | 9.9%
27 | COc1cc(OC)c(C(=O)NC2CCCCCC2)cc1OC | 34.4%
28 | COc1nc(Oc2ccc(=O)n(C)n2)nc(N(C)C)n1 | -16.1%
29 | O=C(O)c1ccc(NC(=O)C2CCCCC2)cc1 | -25.8%
30 | COC(=O)CSc1nnc(-c2cccnc2)o1 | -12.9%
31 | COc1ccc(CCNS(=O)(=O)c2ccc(C(=O)NCc3ccco3)cc2)cc1OC | 71.8% (active)
32 | COC(=O)c1c(NC(=O)CSc2nncs2)sc2c1CCCCC2 | 91.9% (active)
33 | Cc1ccc(-n2nc3c(c2NC(=O)c2ccc4c(c2)OCO4)CSC3)c(C)c1 | 1.1%
34 | CCOC(=O)N1CCC(NC(=O)CN2C(=O)COc3ccc(C(C)(C)C)cc32)CC1 | 10.3%
35 | COc1ccc(N2C(=O)C3CCCN3C2c2cccs2)cc1 (stereo not drawn) | 31.3%
36 | Cc1cccc(OCC(O)Cn2c(=N)n(CCN3CCOCC3)c3ccccc32)c1 (stereo not drawn) | -8.4%
37 | Cc1cccc(NC(=O)N(Cc2cc3cc(C)cc(C)c3[nH]c2=O)CC2COCCO2)c1 (stereo not drawn) | 85.5% (active)
38 | O=C1CSC(c2ccc(Cl)cc2)N1 (stereo not drawn) | -1%
39 | CC(=O)Oc1cc2c(C(=O)NCCN3CCOCC3)c(C)oc2c2ccccc12 | 24.6%
40 | CC(C)(CNC(=O)c1cc(=O)[nH]c2ccccc12)N1CCOCC1 | 8%
41 | CCOC(=O)Cn1c(CN(Cc2ccccc2)Cc2ccccc2)nc2c1c(=O)[nH]c(=O)n2C | 48.8%
42 | COc1ccccc1Nc1ncnc2c1oc1ccccc12 | 19.7%
43 | COc1ccccc1CNC(=O)C1CCN(S(C)(=O)=O)CC1 | -17.1%
44 | Cn1c(C(=O)N2CCC(C(N)=O)CC2)cc2c(=O)n(C)c3ccccc3c21 | -6.8%
45 | N/C(=N\c1nc2ccccc2o1)NC(=O)C(Cc1ccccc1)N1C(=O)c2ccccc2C1=O (stereo not drawn) | 89.2% (active)
46 | O=C(Cn1c(=S)nc2ccccn21)N1CCc2ccccc2C1 | 4.1%
47 | COC(=O)CCSc1nccn1Cc1ccccc1 | 10.8%
48 | C(=N/N1CCN(c2ccccc2)CC1)/c1cccs1 | 40.3%
49 | O=c1c2ccccc2nc2n1C(CSc1ccc(Cl)cc1)CN2 (stereo not drawn) | -1.6%
50 | c1ccc(-c2nnc3n2NC(c2ccc4c(c2)OCO4)S3)cc1 (stereo not drawn) | 21.6%

Row | Structure (SMILES) | inhibition
51 | CC(CCO)Nc1nc2c([nH]1)c(=O)n(C)c(=O)n2C (stereo not drawn) | 19.8%
52 | CCCS(=O)(=O)N1CCCC(C(=O)NCCN2CCCCC2C)C1 (stereo not drawn) | -5.4%
53 | COc1ccc(CC(NC(C)=O)C(=O)NC2CCN(C(=O)Nc3ccc(C#N)cc3)CC2)cc1OC (stereo not drawn) | 9.3%
54 | Cc1nn(Cc2ccc(Cl)c(Cl)c2)c(C)c1NC(=O)c1cc(C2CC2)on1 | 96.7% (active)
55 | O=C(Nc1nnc(C2CC2)s1)c1ccccn1 | -32.1%
56 | COc1ccc(CCN(C(=O)COc2ccccc2)c2nc(-c3ccccc3)cs2)cc1OC | 75.2% (active)
57 | C[C@H](NC(=O)NCCc1ccccc1)C(=O)O | 2.2%
58 | COC(=O)COc1ccc2oc(=O)cc(C)c2c1 | -9.3%
59 | CCCc1cc(=O)[nH]c(SCC(=O)OCc2ccccc2)n1 | 38.5%
60 | O=C(c1cc(-c2cccc(O)c2)on1)N1CCc2ccccc2C1 | 55.8% (active)
61 | COc1ccc(C2CC(=O)Nc3sc(=N)c4c(N)c(C#N)c(N)nc4c32)cc1OC (stereo not drawn) | 41.6%
62 | CCOC(=O)CC1=CC(=O)Nc2ccccc2N1 | 7.1%
63 | COCCn1c(=S)[nH]c2cc(C(=O)NCCc3ccc(OC)c(OC)c3)ccc2c1=O | 55.7% (active)
64 | CCn1c(CSc2nncn2-c2ccc(OC)cc2)nc2cc(S(=O)(=O)N(C)C)ccc21 | 50.1% (active)
65 | CCOC(=O)CCc1c(C)c2ccc(OCc3nn[nH]n3)c(C)c2oc1=O | 86.3% (active)
66 | COc1ccc(CNC(=O)c2cc3c(=O)n4ccccc4nc3n(CC3CCCO3)c2=N)cc1 (stereo not drawn) | 9.5%
67 | COc1cc(/C=N/Nc2nn3cnnc3c3ccccc23)cc(OC)c1OC | 25.9%
68 | CCSc1nc(-c2ccc(OC)cc2)cc(-c2ccc(OC)cc2)c1C#N | 75.3% (active)
69 | OCCNc1nc2ccccc2[nH]1 | 2.6%
70 | CCOc1cccc(NC(=O)CC#N)c1 | -19.3%
71 | O=C(CSc1nnc2scc(-c3ccc(F)cc3)n12)NCc1ccco1 | 55% (active)
72 | Cn1nnnc1SCC(=O)Nc1ccccc1C(=O)NC1CC1 | 10.7%
73 | Cn1c(SCC(=O)Nc2cccc(O)c2)nnc1-c1ccc(S(=O)(=O)N2CCOCC2)cc1 | 7.5%
74 | COc1ccc(C(=O)n2nc(-c3ccc(C)cc3)nc2N)cc1OC | -9.5%
75 | CCCCCCOC(=O)NCC(O)c1ccccc1 (stereo not drawn) | 23.8%

Row | Structure (SMILES) | inhibition
76 | Cc1cccc(C(=O)Nc2ccc(C(=O)/C=C/c3cccs3)cc2)c1 | 26.4%
77 | COc1ccc(CCN(C)C(=O)C2CCCN(Cc3ccc(OC)c(OC)c3)C2)cc1OC (stereo not drawn) | 27.1%
78 | CCc1c(O)nc(SCC(=O)Nc2ccccc2)n(C(C)CC)c1=O (stereo not drawn) | 11.7%
79 | COc1ccc(S(=O)(=O)N2CCCC2)c(C)c1C | -147%
80 | Cc1ccc(-n2nc3cc(Cl)c(NC(=O)c4ccco4)cc3n2)cc1 | 15.7%
81 | COc1ccc(-c2nc(CS(=O)CC(=O)N3CCc4ccccc4C3)c(C)o2)cc1 (stereo not drawn) | 40.4%
82 | OC(COc1cccc(OCC(O)CN2CCCC2)c1)CN1CCCC1 (stereo not drawn) | 15.5%
83 | CC(=O)NNc1cc(=O)c2c(=O)n(C)c(=O)n(C)c2[nH]1 | 6.5%
84 | N#Cc1c(NC(=O)CCCN2C(=O)c3ccccc3C2=O)oc(-c2ccccc2)c1-c1ccccc1 | 50.3% (active)
85 | COc1ccc2c3c(c(=O)oc2c1OCC(=O)C(C)(C)C)CCCC3 | 25.4%
86 | CCOC(=O)C1=C(CN2CCc3ccccc32)NC(=O)NC1c1ccc(Cl)cc1 (stereo not drawn) | 4.7%
87 | c1ccc(Nc2n[nH]nc2-c2ccccc2)cc1 | 28.9%
88 | CCOCCCNC(=O)c1c[nH]c2cc(C)ccc2c1=O | -8.1%
89 | O=P(c1cccs1)(c1cccs1)c1cccs1 | 12.7%
90 | CCOc1ccc(C(=O)Nc2ccncc2)cc1 | 94.8% (active)
91 | COC(=O)c1ccccc1NC(=O)Cn1nc(C(F)(F)F)c2c1CCC2 | 17.4%
92 | CC(C)c1nnc(NC(=O)C2CCCN2S(=O)(=O)c2ccc(Cl)cc2)s1 (stereo not drawn) | 86.2% (active)
93 | CCn1c(SCC(=O)Nc2nc(C)cs2)nnc1C(C)NC(=O)c1ccccc1 (stereo not drawn) | 21.2%
94 | O=c1c2ccccc2nc2n1C(CSCc1cccc(C(F)(F)F)c1)CS2 (stereo not drawn) | 38.6%
95 | Fc1ccc(-c2ccc(-c3nn4c(-c5ccco5)nnc4s3)o2)cc1 | 7.3%
96 | CCOC(=O)C1=C(CN2CCc3ccccc32)NC(=O)NC1c1cccc([N+](=O)[O-])c1 (stereo not drawn) | 25.1%
97 | CCN1CCN(Cc2nc3c(c(=O)n(C)c(=O)n3C)n2CC(=O)c2ccccc2)CC1 | 29.8%
98 | Cc1ccc(-c2noc(CSc3nnnn3-c3ccccc3)n2)cc1 | 85.5% (active)
